Data on 15 compounds can be found in ChEMBL document CHEMBL1961873, “Compounds: GSK PKIS; Assays: Nanosyn kinase panel” (2012).

The term inhibition denotes the share of the control response that was lost under treatment. Lower therefore signals a weak effect.

The test system of this assay is Tyrosine-protein kinase ABL1 (Homo sapiens), P00519 [Q252H]. As to conditions: at 0.1 µM.
In turn, `O=C(Nc1ccc(Oc2ccc3[nH]c(NC(=O)c4ccccc4)nc3c2)cc1)Nc1cc(C(F)(F)F)ccc1F` yielded an inhibition of 38.4%. To `CCS(=O)(=O)c1ccc(OC)c(Nc2ncc(-c3cccc(-c4ccccc4F)c3)o2)c1` belongs 37.9%. To `C[C@@H](Oc1cc(-n2cnc3ccc(OCC4CCN(C)CC4)cc32)sc1C(N)=O)c1ccccc1Cl` belongs 4.18%; to `Clc1ccc(CNc2nccc(-c3cnn4ncccc34)n2)cc1`, 2.33%. For `COc1ccc(C2=C(N3CCc4ccccc43)C(=O)NC2=O)cc1`, the inhibition was 4.56%. The compound `CCN(CC)Cc1ccc(Nc2nccc(-c3cnn4ncccc34)n2)cc1` had an inhibition of 8.65%.

Take `COc1cc2ncn(-c3cc(OCc4ccccc4C(F)(F)F)c(C(C)=O)s3)c2cc1OC`: the inhibition amounted to 4.93%.

With `Fc1ccc(-c2nc3n(c2-c2ccncc2)CCS3)cc1`, the inhibition was determined as 2.91%. Regarding `COc1cccc(/C=N/Nc2ncnc3c2cnn3-c2cccc(OC)c2)c1`, the inhibition worked out at 12.9%. `CS(=O)(=O)CCNCc1ccc(-c2ccc3ncnc(Nc4ccc(OCc5ccccc5)c(Br)c4)c3c2)o1` showed an inhibition of 3.94%. To `COc1cc(N2CCN(C(C)C)CC2)ccc1Nc1nc(Nc2ccc(F)cc2C(=O)NC[C@@H](O)CO)c2cc[nH]c2n1` belongs 3.53%.

As for `CN(C)c1ccc2c(c1)/C(=C/Nc1ccc(S(N)(=O)=O)cc1)C(=O)N2`, the inhibition amounted to 4%. For `CN(C)CCCNc1nccc(-c2c(-c3ccc(F)cc3)nn3cc(C(F)(F)F)ccc23)n1`, the inhibition is 3.28%. The figure for `Nc1nccc(-c2c(-c3ccc(F)cc3)ncn2C2CCC(O)CC2)n1` (stereo not given) is 5.19%.

Compound `COc1cc2ncn(-c3cc(OCCc4ccccc4)c(C(N)=O)s3)c2cc1OC` showed an inhibition of 0.95%.
